The source made the active and inactive calls.

A short description of experiment [1]: small molecules captured by biotinylated probe aFSTL3 – biochemical, small-molecule microarray, fluorescence 635/667, stem cell growth factor project, primary screen (AID 1064).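 Note: measures binding of the biotinylated anti-FSTL3 antibody to printed compounds.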 The conditions noted are these: higher = more signal.
Experiment [2] is described as follows: binders from COS7 lysate, DM2A8 probe, primary screen, torsin A project, cell lysate, small-molecule microarray, fluorescence 635/667 (AID 1065). The conditions noted are these: higher = more signal, COS7 lysate expressing mutant human TOR1A.
Experiment [3] can be described thus: small molecules captured by biotinylated probe aFGF2 – biochemical, small-molecule microarray, fluorescence 635/667, stem cell growth factor project, primary screen (AID 1067).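 Note: measures binding of biotinylated aFGF2 protein to printed compounds on slides; z-score merges feature fluorescence and signal-to-noise across triplicate slides.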 The conditions noted are these: higher = more signal.
Experiment [4] can be described thus: small molecules captured by biotinylated probe aFGF10 – biochemical, small-molecule microarray, fluorescence 635/667, stem cell growth factor project, primary screen (AID 1071).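 Note: score merges 667 nm spot intensity and signal to noise from triplicate slides.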 The following applies: higher = more signal.
The target in experiment [5] is Neurogenic locus notch homolog protein 2 (Homo sapiens) (UniProt Q04721). Description: small molecules binding Notch2 protein – biochemical, small-molecule microarray, 635 nm fluorescence, stem cell growth factors, primary screen (AID 1073). The following applies: higher = more signal.
The target of experiment [6] is Pro-neuregulin-1, membrane-bound isoform (Homo sapiens) (UniProt Q02297). Kind of experiment: small molecules binding neuregulin-1 protein – biochemical, small-molecule microarray, fluorescence 635/667, psychiatric disease protein project, primary screen (AID 1075).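 Note: score combines 667 nm spot fluorescence with signal to noise.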 The conditions noted are these: NRG1 binding, 635 nm fluorescence, higher = more signal.
The test system of experiment [7] is Neuregulin-1 EGF-like domain. Kind of experiment: small molecules binding NRG1 EGF domain – biochemical, small-molecule microarray, 635 nm fluorescence, primary screen (AID 1081).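 Note: binding of the protein to compounds printed on small-molecule microarray slides.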 The following applies: higher = more signal.
A short description of experiment [8]: FRG1 expression reporter modulators in myotubes – cell-based, C2C12 myotubes, firefly/Renilla luciferase, luminescence, FRG1 inhibition for FSHD, primary screen (AID 1084). The conditions noted are these: FRG1 promoter luciferase, higher = more signal, called active from +8 up or from −8 down.
Experiment [9] is described as follows: small molecules captured by biotinylated probe aFST – biochemical, small-molecule microarray, fluorescence 635/667, stem cell growth factor project, primary screen (AID 1086).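 Note: score merges 667 nm fluorescence with signal-to-noise of each printed compound spot.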 The following applies: higher = more signal.
Experiment [10] in a line: binders of probe aHhip on microarray, primary screen, stem cell growth factor project, biochemical, small-molecule microarray, fluorescence 635/667 (AID 1087).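 Note: score merges spot fluorescence at 667nm with spot signal to noise ratio.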 The conditions noted are these: higher = more signal.

Sequence of Neurogenic locus notch homolog protein 2 (Homo sapiens) (Q04721 whole entry, looked up, canonical isoform): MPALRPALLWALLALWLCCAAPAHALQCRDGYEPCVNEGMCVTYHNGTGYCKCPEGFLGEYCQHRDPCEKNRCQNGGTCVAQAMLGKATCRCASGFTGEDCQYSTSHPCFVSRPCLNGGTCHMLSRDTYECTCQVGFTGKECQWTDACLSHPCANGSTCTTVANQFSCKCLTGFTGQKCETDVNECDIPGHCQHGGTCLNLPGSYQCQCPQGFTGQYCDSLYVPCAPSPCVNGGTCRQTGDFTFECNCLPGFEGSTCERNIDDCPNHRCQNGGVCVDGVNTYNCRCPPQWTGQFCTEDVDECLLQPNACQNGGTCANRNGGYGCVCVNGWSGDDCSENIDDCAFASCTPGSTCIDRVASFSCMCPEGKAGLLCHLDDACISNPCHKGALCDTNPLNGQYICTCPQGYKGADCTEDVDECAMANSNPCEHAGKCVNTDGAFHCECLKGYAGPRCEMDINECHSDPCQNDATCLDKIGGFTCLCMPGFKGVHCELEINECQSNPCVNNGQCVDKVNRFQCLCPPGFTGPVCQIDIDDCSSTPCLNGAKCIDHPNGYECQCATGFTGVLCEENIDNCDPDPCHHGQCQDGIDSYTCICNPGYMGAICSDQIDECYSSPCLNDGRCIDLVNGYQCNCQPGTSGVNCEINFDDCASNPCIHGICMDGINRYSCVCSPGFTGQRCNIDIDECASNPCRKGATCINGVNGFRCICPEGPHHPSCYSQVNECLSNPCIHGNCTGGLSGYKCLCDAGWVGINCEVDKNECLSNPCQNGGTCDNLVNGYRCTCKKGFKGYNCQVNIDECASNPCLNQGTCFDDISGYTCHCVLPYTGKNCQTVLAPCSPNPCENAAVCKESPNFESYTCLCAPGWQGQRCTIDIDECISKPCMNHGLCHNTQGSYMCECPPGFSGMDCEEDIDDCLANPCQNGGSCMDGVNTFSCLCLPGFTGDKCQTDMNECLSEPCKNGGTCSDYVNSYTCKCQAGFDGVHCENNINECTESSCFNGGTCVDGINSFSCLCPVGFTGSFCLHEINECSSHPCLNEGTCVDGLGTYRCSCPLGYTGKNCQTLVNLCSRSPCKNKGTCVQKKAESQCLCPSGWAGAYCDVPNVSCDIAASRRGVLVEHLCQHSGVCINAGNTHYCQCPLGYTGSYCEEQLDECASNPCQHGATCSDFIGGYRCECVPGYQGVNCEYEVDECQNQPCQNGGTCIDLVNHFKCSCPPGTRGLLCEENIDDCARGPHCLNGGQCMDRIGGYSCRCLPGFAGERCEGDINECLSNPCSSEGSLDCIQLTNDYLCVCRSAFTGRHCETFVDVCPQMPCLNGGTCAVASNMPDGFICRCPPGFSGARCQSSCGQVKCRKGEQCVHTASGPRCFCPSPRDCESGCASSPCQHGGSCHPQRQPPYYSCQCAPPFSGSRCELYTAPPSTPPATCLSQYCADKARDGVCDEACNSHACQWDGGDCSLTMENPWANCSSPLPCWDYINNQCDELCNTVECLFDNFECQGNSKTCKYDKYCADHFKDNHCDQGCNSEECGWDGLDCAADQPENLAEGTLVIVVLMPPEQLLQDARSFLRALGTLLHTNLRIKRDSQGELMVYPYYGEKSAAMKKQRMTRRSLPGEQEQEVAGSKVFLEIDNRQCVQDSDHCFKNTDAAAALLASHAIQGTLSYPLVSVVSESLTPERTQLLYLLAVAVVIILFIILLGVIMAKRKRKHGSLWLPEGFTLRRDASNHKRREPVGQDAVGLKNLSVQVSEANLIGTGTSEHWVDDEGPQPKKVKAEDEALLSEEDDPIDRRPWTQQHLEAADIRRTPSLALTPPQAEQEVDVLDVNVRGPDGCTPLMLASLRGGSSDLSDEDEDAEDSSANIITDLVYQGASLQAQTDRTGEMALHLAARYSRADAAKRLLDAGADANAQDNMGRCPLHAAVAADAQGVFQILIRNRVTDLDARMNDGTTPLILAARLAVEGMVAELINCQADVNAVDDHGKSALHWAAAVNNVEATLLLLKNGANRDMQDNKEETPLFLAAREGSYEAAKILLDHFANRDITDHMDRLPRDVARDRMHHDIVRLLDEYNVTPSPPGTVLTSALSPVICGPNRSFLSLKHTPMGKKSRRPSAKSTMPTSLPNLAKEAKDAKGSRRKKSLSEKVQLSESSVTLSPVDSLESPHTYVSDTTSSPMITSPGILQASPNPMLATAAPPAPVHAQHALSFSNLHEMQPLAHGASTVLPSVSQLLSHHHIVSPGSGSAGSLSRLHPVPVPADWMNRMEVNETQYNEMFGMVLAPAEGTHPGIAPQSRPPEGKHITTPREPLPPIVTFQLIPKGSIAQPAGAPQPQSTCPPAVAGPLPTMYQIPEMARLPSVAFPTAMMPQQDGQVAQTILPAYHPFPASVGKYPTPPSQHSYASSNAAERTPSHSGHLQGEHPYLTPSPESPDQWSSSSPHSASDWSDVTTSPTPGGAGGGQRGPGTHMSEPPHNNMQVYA
Sequence of Pro-neuregulin-1, membrane-bound isoform (Homo sapiens) (Q02297 whole entry, looked up, the tested form may be a part, canonical isoform): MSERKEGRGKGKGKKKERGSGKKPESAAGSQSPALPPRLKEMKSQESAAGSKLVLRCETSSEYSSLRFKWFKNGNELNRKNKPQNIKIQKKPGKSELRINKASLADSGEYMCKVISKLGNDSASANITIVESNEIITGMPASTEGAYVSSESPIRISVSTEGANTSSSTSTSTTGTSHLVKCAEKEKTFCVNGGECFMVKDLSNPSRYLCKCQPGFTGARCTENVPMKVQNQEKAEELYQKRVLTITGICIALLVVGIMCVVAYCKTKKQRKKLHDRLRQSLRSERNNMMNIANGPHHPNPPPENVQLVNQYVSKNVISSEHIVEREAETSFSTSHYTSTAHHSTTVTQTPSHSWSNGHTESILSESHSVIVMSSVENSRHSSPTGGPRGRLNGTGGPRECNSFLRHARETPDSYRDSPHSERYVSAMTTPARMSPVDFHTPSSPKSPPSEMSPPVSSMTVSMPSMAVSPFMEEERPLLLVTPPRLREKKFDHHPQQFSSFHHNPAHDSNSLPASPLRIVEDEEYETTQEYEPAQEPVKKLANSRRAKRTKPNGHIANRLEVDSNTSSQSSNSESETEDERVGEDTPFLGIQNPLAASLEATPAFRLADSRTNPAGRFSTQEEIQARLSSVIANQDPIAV

With `CCCCC(=C=CC[C@H](O)c1ccccc1OCCO)C[C@H](O)COCc1ccccc1`, the composite z-score was -0.0094 in [1]; 0.273 in [2]; -0.12 in [3]; -0.249 in experiment [4]; -0.673 in experiment [5]; 0.716 in [6]. For the same compound, the composite z-score in experiment [7] was 0.554; in experiment [9], 0.324; in [10] it was -0.0296. Further, the z-score in [8] was -1.01 (inactive).

Consider `CN(C)CCCNC(=O)[C@@H]1c2ccccc2C(=O)N(Cc2ccccc2)[C@H]1c1ccc(CO)cc1`, for which the composite z-score was 0.532 in [1]; -0.338 in [2]; 0.311 in experiment [3]; -0.343 in experiment [4]; -1.08 in [5]; -0.0367 in experiment [6]. Besides, the composite z-score was 0.571 in experiment [7], 0.178 in experiment [9] and -0.363 in experiment [10]. In [8], the z-score is -1.01 (inactive).

Turning to `CO[C@@H]1COC(=O)[C@H](C)NC(=O)[C@@H](C)COC(=O)CCC[C@H]1C`, the composite z-score in experiment [1] is -0.438; in experiment [2], 0.402; in experiment [3], -0.116; in experiment [4] it was 0.686; in [5], 0.183; in experiment [6], -0.0231. In addition, the composite z-score in [7] is 1.13; in experiment [9] it was -0.163; in experiment [10], -0.0296. In addition, the z-score in [8] was 0.227 (inactive).

On to `COC(=O)[C@@H]1N=C(c2ccc(OCCCO)cc2)O[C@@H]1c1ccccc1N=[N+]=[N-]`, for which the composite z-score is 1.64 in experiment [1]; 0.308 in experiment [2]; -0.006 in experiment [3]; -0.282 in [4]; 0.124 in [5]; 1.79 in [6]. The composite z-score in [7] came to 1.18; in experiment [9], 0.864; in experiment [10], 0.189. Moreover, the z-score in [8] is 3.42 (inactive).

As to `O=C1[C@H]2[C@H]3[C@H](O)[C@H](O)CC(=NOC[C@@H](O)COCc4ccco4)[C@H]3CC[C@H]2C(=O)N1Cc1ccc2c(c1)OCO2`, the composite z-score in experiment [1] was -0.707; in experiment [2] it was 1.73; in experiment [3], -0.204; in experiment [4], -0.143; in [5], -0.282; in [6], -0.621. The composite z-score in experiment [7] was 0.561; in [9], -0.3; in experiment [10], -0.44. The z-score in experiment [8] is 0.316 (inactive).

Turning to `CC(C)(C)N1CC=CC23O[C@@H]4C=CCCOC(=O)C4[C@H]2C(=O)N(CCCCCO)[C@@H]3C1=O` (stereo not given in full), the composite z-score in [1] was -0.0873; in experiment [2], 1.48; in experiment [3], -0.183; in experiment [4] it was 0.448; in experiment [5], 0.366; in experiment [6], -0.0196. For the same compound, the composite z-score in [7] is 1.28; in [9] it was -0.443; in experiment [10] it was 0.0156. Further, in experiment [8], the z-score was -0.85 (inactive).

Consider `CO[C@H]1COC(=O)[C@H](C)NC(=O)[C@@H](C)COC(=O)CC=C[C@@H]1C`, for which the composite z-score was -0.618 in [1]; 1.06 in experiment [2]; -0.116 in [3]; 0.409 in experiment [4]; -0.0804 in experiment [5]; -0.194 in experiment [6]. Also, the composite z-score in experiment [7] is 0.547; in experiment [9], 0.0356; in experiment [10], -0.434. In addition, the z-score in [8] is -0.599 (inactive).

On to `CCCNC(=O)OC[C@H]1O[C@H](CCON=C[C@@H](OC)[C@H](C)C=CCC(=O)OC)C=C[C@@H]1Oc1ccc(OC)cc1`, for which the composite z-score in experiment [1] is -0.479; in [2] it was 0.698; in [3], -0.136; in [4], -0.192; in experiment [5], -0.0065; in [6], -0.23. Moreover, the figures for the composite z-score in experiment [7], in experiment [9] and in experiment [10] were 0.614, -0.0617 and -0.0672, respectively. Moreover, in [8], the z-score is 1.16 (inactive).

For the compound `COc1ccc([Si](C)(C)[C@@H]2[C@@H](CC(=O)N3CCC[C@H]3CO)O[C@]3(C(=O)N(Cc4cccc(N5CCC5=O)c4)c4ccccc43)[C@H]2C)cc1`, the composite z-score in experiment [1] is -0.0723; in experiment [2], 0.461; in experiment [3], -0.0715; in [4] it was 0.45; in experiment [5], 0.322; in [6] it was 1.51. For the same compound, the composite z-score in [7] is 1.14; in experiment [9], -0.187; in experiment [10], 0.107. The z-score in experiment [8] is -0.548 (inactive).

As to `O=C1[C@H]2[C@H]3[C@H](O)[C@H](O)CC(=NOCc4ccccc4)[C@@H]3CC[C@H]2C(=O)N1C1CCCCC1`, the composite z-score was -0.116 in [1]; 0.487 in [2]; -0.098 in [3]; 0.292 in experiment [4]; 0.0141 in experiment [5]; 1.1 in [6]. Moreover, the composite z-score in experiment [7] came to 0.564; in experiment [9], 0.0422; in [10], 0.0024. Further, the z-score in experiment [8] was 0.32 (inactive).

As for `CC(=O)OC[C@H]1O[C@@H](ON=C[C@@H](C)[C@H](OCc2ccccc2)C(C)C)[C@H](OC(C)=O)[C@@H](OC(C)=O)[C@@H]1OC(C)=O`, the composite z-score in experiment [1] is -0.624; in experiment [2], 1.69; in experiment [3], -0.0959; in experiment [4] it was 0.372; in [5] it was 0.55; in experiment [6], -0.927. Also, the figures for the composite z-score in experiment [7], in experiment [9] and in [10] were -1.19, 0.304 and -0.134, respectively. Besides, the z-score in [8] was -0.703 (inactive).

As for `CC(C)[C@H](NC(=O)OC(C)(C)C)[C@@H](O)CC(=O)OC(C)(C)C`, the composite z-score in [1] is -0.273; in experiment [2], -0.584; in [3], -0.116; in experiment [4], -0.267; in [5], -0.756; in experiment [6], -0.739. The values for the composite z-score in [7], in experiment [9] and in [10] were -1.18, -0.357 and 0.0881, respectively. Besides, in experiment [8], the z-score is 0.0293 (inactive).

In the case of `CC(CCN1CCc2nc(-c3ccccc3)c(-c3ccccc3)cc2C1)=NOC(C)CN1CCCCc2nc(C)c(C)cc21` (stereo not given), the composite z-score in [1] was -0.16; in experiment [2], -0.0309; in [3] it was -0.0398; in experiment [4], 0.476; in [5] it was 0.519; in experiment [6], 0.657. Besides, the composite z-score came to 0.885 in [7], 0.465 in [9] and 0.115 in [10]. Also, in experiment [8], the z-score is 1.1 (inactive).

`COCCOC(=O)N1C(=O)[C@@]2(c3cc(C#CCNC(N)=O)ccc31)[C@H](c1ccccc1OCCO)N1[C@H](c3ccccc3)[C@H](c3ccccc3)OC(=O)[C@H]1[C@@H]2C(=O)N1CCN(c2ncccn2)CC1`: the composite z-score in [1] worked out at 0.202; in [2], 1; in [3] it was 0.0019; in experiment [4], 1.15; in experiment [5], 1.27; in [6], 1.27. Further, the composite z-score in [7] was 0.955; in [9] it was 0.141; in experiment [10] it was -0.0618. Moreover, the z-score in [8] is -1.69 (inactive).

In the case of `COC(=O)CC=C[C@H](C)[C@H](CO)NS(=O)(=O)c1ccc(C)cc1`, the composite z-score was -0.634 in experiment [1]; 0.0049 in experiment [2]; -0.163 in [3]; 0.476 in experiment [4]; 0.24 in experiment [5]; -0.0696 in [6]. Further, the composite z-score in experiment [7] was 0.629; in [9], 0.12; in [10], -0.132. Further, the z-score in experiment [8] is -0.599 (inactive).

For `CCCCCN1CC=CC23O[C@@H]4C=CCOC(=O)[C@@H]4[C@H]2C(=O)N(CCCCCCO)[C@@H]3C1=O` (stereo not given in full), the composite z-score was 0.729 in experiment [1]; -0.859 in experiment [2]; -0.133 in experiment [3]; -0.237 in experiment [4]; -1.14 in [5]; 2.35 in experiment [6]. Moreover, the composite z-score in [7] was 0.975; in experiment [9], -0.823; in [10] it was -0.429. In addition, the z-score in experiment [8] is 0.428 (inactive).

Turning to `COC(=O)c1c(CC[C@@H](CO)NC(=O)N[C@H](Cc2ccccc2)Cn2cc(-c3ccccc3N)nn2)oc(C(C)=O)c1C(=O)OC`, the composite z-score in [1] stood at 0.718; in experiment [2] it was 0.799; in [3], 0.241; in experiment [4], 0.465; in experiment [5] it was 0.269; in experiment [6], 0.939. In addition, the figures for the composite z-score in experiment [7], in experiment [9] and in experiment [10] were 0.71, 0.914 and 0.176, respectively. For the same compound, in experiment [8], the z-score was -0.52 (inactive).

Values taken from PubChem BioAssay.
